Reference: PubChem BioAssay (EPA / NIEHS)
Records with an inconclusive call do not appear. Calls of active or inactive are those of the source. The calls were made as follows: active = hit-call score of the fitted dose curve at least 0.9, where 1 is the maximum; inconclusive = response in the unintended direction; inactive = score below 0.9.

Target: Retinoic acid receptor RXR-alpha (Homo sapiens) (UniProt P19793)
Test: OT_NURR1_NURR1RXRa_1440: Odyssey Thera (OT) 24-hour HEK293T Protein Complementation Assay for Nurr1/retinoid X receptor (RXR) (AID 2283386)
Method: OT_NURR1_NURR1RXRa_1440 is a cell-based assay that uses HEK293T, a human kidney cell line, with measurements taken at 24 hours after chemical dosing in a 384-well plate.OT_NURR1_NURR1RXRa_1440 is one of one assay component(s) measured or calculated from the OT_NURR1_NURR1RXRa_1440 assay. It is designed to make measurements of protein fragment complementation, a form of binding reporter, as detected with fluorescence intensity signals by Protein-fragment Complementation technology.Data from the assay component OT_NURR1_NURR1RXRa_1440 was analyzed into 1 assay endpoint. This assay endpoint, OT_NURR1_NURR1RXRa_1440, was analyzed in the positive analysis fitting direction relative to DMSO as the negative control and baseline of activity. Using a type of binding reporter, measures of receptor for gain-of-signal activity can be used to understand the binding at the pathway-level as they relate to the gene RXRA. Furthermore, this assay endpoint can be referred to as a primary readout, because the performed assay has only produced 1 assay endpoint. To generalize the intended target to other relatable targets, this assay endpoint is annotated to the nuclear receptor intended target family, where the subfamily is non-steroidal.
Protein-fragment complementation assay, or PCA, is a method for the identification and quantification of protein-protein interactions. In the PCA, the proteins of interest ("bait" and "prey") are each covalently linked to fragments of a third protein (e.g. DHFR, which acts as a "reporter"). Interaction between the bait and the prey proteins brings the fragments of the reporter protein in close proximity to allow them to form a functional reporter protein whose activity can be measured.

Chain of Retinoic acid receptor RXR-alpha (Homo sapiens) (P19793 whole entry, looked up): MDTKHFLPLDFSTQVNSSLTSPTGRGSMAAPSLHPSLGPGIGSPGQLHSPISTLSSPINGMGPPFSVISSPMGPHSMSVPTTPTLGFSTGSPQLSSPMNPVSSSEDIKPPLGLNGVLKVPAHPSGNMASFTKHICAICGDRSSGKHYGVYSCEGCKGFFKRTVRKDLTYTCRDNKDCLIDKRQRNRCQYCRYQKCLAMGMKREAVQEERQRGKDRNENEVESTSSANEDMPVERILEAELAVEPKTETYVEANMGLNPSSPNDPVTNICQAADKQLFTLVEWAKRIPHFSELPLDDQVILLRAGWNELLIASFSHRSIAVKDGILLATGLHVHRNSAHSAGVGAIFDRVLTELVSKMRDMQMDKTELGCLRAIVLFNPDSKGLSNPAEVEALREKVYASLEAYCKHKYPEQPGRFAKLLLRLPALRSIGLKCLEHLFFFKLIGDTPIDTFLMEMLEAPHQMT

| SMILES | outcome | AC50 |
| --- | --- | --- |
| CCOC(=O)C1OC1(C)c1ccccc1 (stereo not given) | inactive |  |
| COc1cc(OC)nc(Oc2cccc(Oc3nc(OC)cc(OC)n3)c2C(=O)O)n1 | inactive |  |
| O=C(NCNC(=O)NC1C(=O)NC(=O)N1CO)NC1C(=O)NC(=O)N1CO (stereo not given) |  | 78 µM (active) |
| CCC(=O)c1ccc(Cl)cc1 | inactive |  |
| CN(C)C(=O)C(c1ccccc1)c1ccccc1 | inactive |  |
| Cc1ccc(OP(=O)(Oc2ccc(C)cc2)Oc2ccc(C)cc2)cc1 (tested in a mixture with another compound) | inactive |  |
| C=CCN(CC=C)C(=O)C(Cl)Cl | inactive |  |
| O=C(NC(=O)c1c(F)cccc1F)Nc1ccc(Oc2ccc(C(F)(F)F)cc2Cl)cc1F |  | 31.3 µM (active) |
| O=C=Nc1ccccc1 | inactive |  |
| CC(=O)c1cc2c(cc1C)C(C)(C)C(C)CC2(C)C (stereo not given) | inactive |  |
| Nc1ccc(Cl)c(Cl)c1 | inactive |  |
| Oc1cc(Cl)ccc1Cl | inactive |  |
| c1cc[n+]2c(c1)-c1cccc[n+]1CC2 | inactive |  |
| O=[N+]([O-])c1ccc(Cl)cc1 | inactive |  |
| CC1CCCC1.[C-]#[O+].[C-]#[O+].[C-]#[O+].[Mn] | inactive |  |
| CNC(=N[N+](=O)[O-])NCC1CCOC1 (stereo not given) | inactive |  |
| O=P(O)(Oc1ccccc1)Oc1ccccc1 | inactive |  |
| CCOP(=O)(OCC)Oc1ccc([N+](=O)[O-])cc1 | inactive |  |
| O=C1Nc2ccc(Cl)cc2C(c2ccccc2)=NC1O (stereo not given) | inactive |  |
| CC[N+](=O)[O-] | inactive |  |

| SMILES | outcome | AC50 |
| --- | --- | --- |
| O=[N+]([O-])O | inactive |  |
| [CH3][Sn]([CH3])([Cl])[Cl] |  | 82.1 µM (active) |
| Nc1ccccc1 | inactive |  |
| CC(=O)C=Cc1ccccc1 | inactive |  |
| CC(C)(c1cc(Cl)c(O)c(Cl)c1)c1cc(Cl)c(O)c(Cl)c1 |  | 78.1 µM (active) |
| CCOP(O)OCC | inactive |  |
| C=CCO | inactive |  |
| Oc1ccc(Cl)cc1 | inactive |  |
| CC(Cc1ccc(C(C)(C)C)cc1)CN1C[C@@H](C)O[C@@H](C)C1 (stereo not given in full) |  | 81 µM (active) |
| CC(C)(O)C#N | inactive |  |
| Cc1cc(C)c(C2=C(OC(=O)CC(C)(C)C)C3(CCCC3)OC2=O)c(C)c1 | inactive |  |
| C=CC(=O)OCC(CC)CCCC (stereo not given) | inactive |  |
| CC(C)(Cl)Cl | inactive |  |
| CC(C)c1ccc(O)cc1 | inactive |  |
| c1ccc(P(c2ccccc2)c2ccccc2)cc1 | inactive |  |
| CCC1CCC(=O)O1 (stereo not given) | inactive |  |
| CCCC=NO | inactive |  |
| Nc1cc(Cl)cc(Cl)c1 | inactive |  |
| CC(O)CN(CC(C)O)CC(C)O (stereo not given) | inactive |  |
| O=C(CCl)c1ccccc1 |  | 11.6 µM (active) |
